Assay in all cases: DAPPL (digital affinity profiling via proximity ligation, sequencing); 10 mM Tris-HCl pH 7.5, 50 mM NaCl, 1 mM DTT, 4% glycerol, room temperature, 30 min; GST-TFs on glutathione beads, 16-mer random dsDNA library, 0.1% formaldehyde crosslink after washing; high values mean tight binding
Conditions in all cases: protein: recombinant; tags: N-terminal GST; dsDNA, one strand shown

One experiment has as its target T1, ELK1 (Homo sapiens, UniProt P19419 1-428).
T1 sequence: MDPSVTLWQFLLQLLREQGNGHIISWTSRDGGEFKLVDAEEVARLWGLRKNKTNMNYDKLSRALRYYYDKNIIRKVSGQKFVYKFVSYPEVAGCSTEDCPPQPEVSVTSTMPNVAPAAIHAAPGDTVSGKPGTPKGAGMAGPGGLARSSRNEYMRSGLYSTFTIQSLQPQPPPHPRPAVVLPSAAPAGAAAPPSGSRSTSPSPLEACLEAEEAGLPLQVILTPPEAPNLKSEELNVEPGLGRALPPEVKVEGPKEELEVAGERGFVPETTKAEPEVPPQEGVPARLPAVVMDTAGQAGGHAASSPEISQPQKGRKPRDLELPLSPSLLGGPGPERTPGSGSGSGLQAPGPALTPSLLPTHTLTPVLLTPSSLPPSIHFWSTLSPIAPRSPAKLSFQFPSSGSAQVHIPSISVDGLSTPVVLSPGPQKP
The procedure, abridged: (§1)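 Sequencing on an Illumina NextSeq500 followed washing, crosslinking with 0.1% formaldehyde, proximity ligation (BsaI/T4 ligase, 1 h, 37 °C) and PCR amplification of pools that had been incubated for 30 min at room temperature with 200 nmole of a random double-stranded 16-mer DNA library in Tris/NaCl/DTT/glycerol buffer. Each pool held DNA-barcoded human transcription factors, expressed in yeast as GST fusions and captured on glutathione beads, plus a tag-only sample. Binding signal is a hexamer's read frequency for a factor divided by its frequency in the tag-only sample.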

In another experiment the target is T2, GABPA (Homo sapiens, UniProt Q06546 1-454).
T2 sequence: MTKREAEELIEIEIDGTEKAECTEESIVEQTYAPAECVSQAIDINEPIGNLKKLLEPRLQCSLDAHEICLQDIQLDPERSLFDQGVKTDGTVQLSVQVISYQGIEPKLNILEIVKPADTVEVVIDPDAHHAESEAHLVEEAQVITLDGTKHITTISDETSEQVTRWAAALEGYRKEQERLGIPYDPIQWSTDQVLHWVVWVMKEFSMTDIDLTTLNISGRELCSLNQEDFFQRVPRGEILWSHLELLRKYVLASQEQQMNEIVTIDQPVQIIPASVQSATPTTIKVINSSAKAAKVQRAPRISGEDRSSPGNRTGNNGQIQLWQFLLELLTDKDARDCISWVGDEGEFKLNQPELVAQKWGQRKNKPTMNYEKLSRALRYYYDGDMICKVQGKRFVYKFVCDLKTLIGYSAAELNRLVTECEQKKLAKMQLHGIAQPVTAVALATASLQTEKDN
The procedure, abridged: as §1

The next experiment addresses T3, ERG (Homo sapiens, UniProt P11308 1-479).
T3 sequence: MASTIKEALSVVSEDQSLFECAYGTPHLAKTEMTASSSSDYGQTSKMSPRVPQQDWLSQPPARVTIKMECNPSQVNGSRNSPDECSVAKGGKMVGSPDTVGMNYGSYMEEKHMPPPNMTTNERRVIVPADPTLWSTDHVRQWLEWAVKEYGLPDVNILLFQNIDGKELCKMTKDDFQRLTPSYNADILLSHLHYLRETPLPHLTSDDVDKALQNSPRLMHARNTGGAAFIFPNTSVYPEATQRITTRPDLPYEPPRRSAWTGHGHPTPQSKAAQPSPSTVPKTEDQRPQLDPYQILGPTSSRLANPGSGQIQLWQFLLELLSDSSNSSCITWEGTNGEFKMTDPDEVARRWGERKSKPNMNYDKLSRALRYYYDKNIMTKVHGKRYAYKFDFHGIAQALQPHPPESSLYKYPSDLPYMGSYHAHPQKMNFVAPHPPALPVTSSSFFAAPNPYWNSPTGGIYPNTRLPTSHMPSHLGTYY
The procedure, abridged:
as §1

The next experiment concerns the target SPIB (Homo sapiens, UniProt Q01892 1-262). The procedure, abridged:
as §1

The target of a further experiment is T4, SPIC (Homo sapiens, UniProt Q8N5J4 1-248).
T4 sequence: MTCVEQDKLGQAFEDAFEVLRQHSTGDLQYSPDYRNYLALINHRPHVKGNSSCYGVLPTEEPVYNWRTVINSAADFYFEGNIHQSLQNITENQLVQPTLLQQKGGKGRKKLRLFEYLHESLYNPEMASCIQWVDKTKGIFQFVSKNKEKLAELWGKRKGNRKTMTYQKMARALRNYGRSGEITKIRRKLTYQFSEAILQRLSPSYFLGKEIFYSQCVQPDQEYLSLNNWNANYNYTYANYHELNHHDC
Put shortly: as §1

For the next experiment, the target named is ELF4 (Homo sapiens, UniProt Q99607 1-663). The procedure, abridged: as §1
The target of the next experiment is ETV1 (Homo sapiens, UniProt P50549 1-477). The procedure, abridged: as §1
In the next experiment the target is T5, ETV3L (Homo sapiens, UniProt Q6ZN32 1-361).
T5 sequence: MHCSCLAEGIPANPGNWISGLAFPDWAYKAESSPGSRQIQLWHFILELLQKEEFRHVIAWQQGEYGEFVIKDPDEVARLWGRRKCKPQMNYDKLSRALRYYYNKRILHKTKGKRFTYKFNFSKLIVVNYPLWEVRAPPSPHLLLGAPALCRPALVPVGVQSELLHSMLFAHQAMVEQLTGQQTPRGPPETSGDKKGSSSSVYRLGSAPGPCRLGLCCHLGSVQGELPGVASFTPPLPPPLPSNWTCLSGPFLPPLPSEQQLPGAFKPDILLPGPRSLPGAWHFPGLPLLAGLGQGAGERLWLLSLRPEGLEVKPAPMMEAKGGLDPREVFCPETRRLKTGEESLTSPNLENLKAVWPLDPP
The procedure, abridged: as §1

The target in another experiment is T6, ETS2 (Homo sapiens, UniProt P15036 1-469).
T6 sequence: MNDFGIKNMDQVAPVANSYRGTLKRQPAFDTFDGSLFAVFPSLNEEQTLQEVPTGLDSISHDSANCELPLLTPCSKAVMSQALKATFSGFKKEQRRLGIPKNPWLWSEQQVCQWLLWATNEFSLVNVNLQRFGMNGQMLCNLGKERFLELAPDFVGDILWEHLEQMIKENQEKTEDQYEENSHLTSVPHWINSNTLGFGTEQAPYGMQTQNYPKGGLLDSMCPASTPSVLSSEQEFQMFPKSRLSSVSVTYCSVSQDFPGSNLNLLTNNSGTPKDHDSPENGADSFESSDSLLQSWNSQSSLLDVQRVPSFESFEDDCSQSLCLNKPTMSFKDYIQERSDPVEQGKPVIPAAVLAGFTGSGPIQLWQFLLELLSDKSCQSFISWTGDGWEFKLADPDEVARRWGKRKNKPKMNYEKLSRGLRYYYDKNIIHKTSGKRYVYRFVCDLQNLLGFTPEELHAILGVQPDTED
Put shortly: as §1

The next experiment deals with T7, SPDEF (Homo sapiens, UniProt O95238 1-335).
T7 sequence: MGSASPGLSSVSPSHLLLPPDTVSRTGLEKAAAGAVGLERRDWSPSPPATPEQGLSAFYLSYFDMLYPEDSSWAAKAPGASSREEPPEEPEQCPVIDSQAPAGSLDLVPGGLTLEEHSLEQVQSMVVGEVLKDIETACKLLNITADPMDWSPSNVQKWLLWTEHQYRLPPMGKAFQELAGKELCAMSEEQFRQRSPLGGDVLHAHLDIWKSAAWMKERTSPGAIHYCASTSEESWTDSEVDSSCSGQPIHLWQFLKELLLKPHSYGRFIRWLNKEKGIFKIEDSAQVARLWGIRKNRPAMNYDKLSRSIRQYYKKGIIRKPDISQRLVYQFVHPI
Put shortly: as §1

The next experiment concerns the target T8, ETV7 (Homo sapiens, UniProt Q9Y603 1-341).
T8 sequence: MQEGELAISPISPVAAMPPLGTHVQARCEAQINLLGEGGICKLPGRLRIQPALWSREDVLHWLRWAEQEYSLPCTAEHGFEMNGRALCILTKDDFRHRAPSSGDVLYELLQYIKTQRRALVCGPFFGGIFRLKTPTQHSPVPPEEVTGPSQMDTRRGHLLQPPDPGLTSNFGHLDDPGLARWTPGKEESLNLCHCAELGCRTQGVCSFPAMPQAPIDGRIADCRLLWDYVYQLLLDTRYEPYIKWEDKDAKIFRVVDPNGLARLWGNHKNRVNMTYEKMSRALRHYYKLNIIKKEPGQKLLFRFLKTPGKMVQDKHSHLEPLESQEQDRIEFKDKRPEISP
The procedure, abridged:
as §1

The target of the next experiment is T9, ETV3 (Homo sapiens, UniProt P41162-2 1-143).
T9 sequence: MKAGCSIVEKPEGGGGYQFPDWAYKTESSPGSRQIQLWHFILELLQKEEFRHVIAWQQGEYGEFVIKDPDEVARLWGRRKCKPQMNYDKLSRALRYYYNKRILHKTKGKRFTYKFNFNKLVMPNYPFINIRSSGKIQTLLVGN
The procedure, abridged:
as §1

ETV1, sequence (P50549 whole entry): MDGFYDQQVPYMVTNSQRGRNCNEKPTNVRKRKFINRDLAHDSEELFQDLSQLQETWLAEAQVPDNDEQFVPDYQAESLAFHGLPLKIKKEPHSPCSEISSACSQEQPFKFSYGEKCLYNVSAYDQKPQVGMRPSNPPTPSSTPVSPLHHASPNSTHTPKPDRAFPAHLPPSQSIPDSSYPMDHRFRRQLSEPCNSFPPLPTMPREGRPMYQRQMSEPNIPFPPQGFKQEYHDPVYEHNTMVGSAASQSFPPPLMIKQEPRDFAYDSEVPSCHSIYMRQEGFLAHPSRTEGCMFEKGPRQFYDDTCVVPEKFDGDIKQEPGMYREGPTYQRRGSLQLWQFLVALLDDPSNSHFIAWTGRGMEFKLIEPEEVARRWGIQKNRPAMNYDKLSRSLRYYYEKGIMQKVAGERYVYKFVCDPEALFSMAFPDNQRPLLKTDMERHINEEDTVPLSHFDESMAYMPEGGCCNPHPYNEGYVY
SPIB, sequence (Q01892 whole entry): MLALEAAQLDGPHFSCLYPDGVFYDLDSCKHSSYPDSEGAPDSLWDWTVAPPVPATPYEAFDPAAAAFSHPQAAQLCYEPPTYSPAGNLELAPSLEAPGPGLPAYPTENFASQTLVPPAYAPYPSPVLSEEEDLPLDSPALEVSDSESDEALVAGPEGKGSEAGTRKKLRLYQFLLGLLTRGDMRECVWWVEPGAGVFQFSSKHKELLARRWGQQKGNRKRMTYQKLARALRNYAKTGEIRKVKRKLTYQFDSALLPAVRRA
ELF4, sequence (Q99607 whole entry): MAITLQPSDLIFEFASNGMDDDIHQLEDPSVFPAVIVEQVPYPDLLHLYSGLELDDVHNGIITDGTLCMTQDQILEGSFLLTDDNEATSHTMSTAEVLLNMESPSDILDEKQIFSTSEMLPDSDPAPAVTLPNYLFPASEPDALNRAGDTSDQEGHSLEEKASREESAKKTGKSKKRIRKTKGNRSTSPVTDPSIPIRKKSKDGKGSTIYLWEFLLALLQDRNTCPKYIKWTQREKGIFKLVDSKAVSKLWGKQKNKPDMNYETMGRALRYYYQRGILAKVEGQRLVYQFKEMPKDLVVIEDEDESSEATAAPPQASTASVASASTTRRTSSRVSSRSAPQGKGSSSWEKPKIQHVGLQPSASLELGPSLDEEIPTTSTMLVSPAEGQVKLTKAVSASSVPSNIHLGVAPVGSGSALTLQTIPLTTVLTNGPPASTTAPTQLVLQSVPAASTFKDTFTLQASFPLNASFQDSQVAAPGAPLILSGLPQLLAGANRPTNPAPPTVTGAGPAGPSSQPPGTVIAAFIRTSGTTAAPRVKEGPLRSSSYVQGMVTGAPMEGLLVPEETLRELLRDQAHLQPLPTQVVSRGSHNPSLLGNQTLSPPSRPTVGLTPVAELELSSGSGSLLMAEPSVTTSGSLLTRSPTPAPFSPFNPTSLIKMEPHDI

As for GGATCT, the binding signal in the experiment with ELK1 was 1.07 fold enrichment (6-mer frequency, TF over GST control); in the experiment with GABPA it was 1.02 fold enrichment (6-mer frequency, TF over GST control); with ERG, 1.01 fold enrichment (6-mer frequency, TF over GST control); with SPIB, 1.02 fold enrichment (6-mer frequency, TF over GST control); with SPIC, 1.01 fold enrichment (6-mer frequency, TF over GST control); in the experiment with ELF4, 1.02 fold enrichment (6-mer frequency, TF over GST control). Further, the binding signal is 1.03 fold enrichment (6-mer frequency, TF over GST control) in the experiment with ETV1; 1.06 fold enrichment (6-mer frequency, TF over GST control) in the experiment with ETV3L; 1 fold enrichment (6-mer frequency, TF over GST control) with ETS2; 1.54 fold enrichment (6-mer frequency, TF over GST control) with SPDEF; 1.07 fold enrichment (6-mer frequency, TF over GST control) in the experiment with ETV7; 1.08 fold enrichment (6-mer frequency, TF over GST control) with ETV3.

These data come from article PMC7862700, “An all-to-all approach to the identification of sequence-specific readers for epigenetic DNA modifications on cytosine”.
